In PubChem BioAssay (NCATS):
Values joined by “and” are separate entries in the source; they are usually repeats but may differ in a detail not shown here. Identical values can stand only once. Records with an inconclusive call do not appear. Active and inactive are the calls of the source. Unless noted, calls come from the whole dose curve; as a rule, active = well fitted curve in the direction sought with a large enough effect; inconclusive = small, poorly fitted or top-dose-only effect, or another doubt; inactive = no such curve, though single readings can be large; an effect the other way counts as inactive or inconclusive.

Assays:
[1] = Primary qHTS for small molecule stabilizers of the endoplasmic reticulum resident proteome: Secreted ER Calcium Modulated Protein (SERCaMP) assay (AID 1508630); details: SH-SY5Y GLuc-SERCaMP (Gaussia luciferase released on ER calcium loss) secretion, thapsigargin, luminescence; series mostly up to 38.4 µM; note: % is set by controls: 0 for no effect and ±100 for the full control effect
In short: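 GLuc-SERCaMP-expressing SH-SY5Y cells, pretreated 16 h with compound, are challenged with thapsigargin to empty ER calcium stores; after 4 h, coelenterazine is added directly to the medium and luminescence is imaged.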

[2] = Primary qHTS for inhibitors of nuclear receptor binding SET domain protein 2 (NSD2) in an isogenic RCH-ACV NSD2 p.E1099K mutant (9B) (AID 1645876); details: RCH-ACV NSD2 E1099K (9B) viability, CellTiter-Glo, 72 h; series mostly up to 44.9 µM; note: nearly all actives have a fitted effect of over 70% in size; note: potency is the fitted concentration of half-maximal effect
[3] = Primary qHTS for inhibitors of nuclear receptor binding SET domain protein 2 (NSD2) in an RCH-ACV wild type WT cells (2C) (AID 1645877); details: RCH-ACV (leukaemia line) NSD2 WT (2C) viability, CellTiter-Glo, 72 h; series mostly up to 44.9 µM; note: nearly all actives have a fitted effect of over 70% in size; note: potency is the fitted concentration of half-maximal effect
[4] = biological target: Cytochrome P450 2D6 (Homo sapiens) (UniProt P10635); test: Cytochrome P450 family 2 subfamily D member 6 (CYP2D6) small molecule antagonists: luciferase biochemical (cell-free) qHTS assay (AID 1645840; active = well fitted curve in the direction sought with a large enough effect in the repeat runs; an effect the other way counts as inactive or inconclusive; note: nearly all actives have a fitted effect of over 55% in size; note: potency is the fitted concentration of half-maximal effect; for activity change, negative = inhibition: % is set by controls: 0 for no effect and ±100 for the full control effect); details: P450-Glo CYP2D6 enzyme, luciferin luminescence, 1 h; series mostly up to 57.4 µM
Sequence of Cytochrome P450 2D6 (Homo sapiens) (P10635 whole entry, looked up): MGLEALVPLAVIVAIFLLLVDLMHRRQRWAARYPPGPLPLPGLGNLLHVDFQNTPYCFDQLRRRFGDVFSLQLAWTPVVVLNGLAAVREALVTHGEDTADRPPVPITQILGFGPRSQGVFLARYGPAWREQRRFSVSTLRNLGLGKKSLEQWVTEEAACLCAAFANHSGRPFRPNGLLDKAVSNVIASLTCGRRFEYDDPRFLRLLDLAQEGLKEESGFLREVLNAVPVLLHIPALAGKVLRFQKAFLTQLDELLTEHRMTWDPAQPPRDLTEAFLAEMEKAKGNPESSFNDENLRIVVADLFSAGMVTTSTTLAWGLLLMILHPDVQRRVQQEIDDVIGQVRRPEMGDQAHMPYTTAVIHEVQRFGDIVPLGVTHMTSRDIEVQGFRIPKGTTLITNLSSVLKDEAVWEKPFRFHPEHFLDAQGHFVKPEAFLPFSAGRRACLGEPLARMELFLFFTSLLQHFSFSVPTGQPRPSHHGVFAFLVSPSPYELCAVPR
In short: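 P450-Glo luminescent screen: recombinant CYP2D6 enzyme–proluciferin substrate mix preincubated with compound 10 min at room temperature, then NADPH regeneration added for 1 h at room temperature. Detection reagent added for 20 min; luciferin light read as relative luminescence units.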

[5] = biological target: Catechol O-methyltransferase (Homo sapiens) (UniProt P21964); test: Confirmatory Screen for Target Class Profiling of Small Molecule Inhibitors of Methyltransferases (AID 1745852; calls by dose curve; note: potency is the fitted concentration of half-maximal effect; for activity change, negative = inhibition: % is set by controls: 0 for no effect and ±100 for the full control effect); details: MTase-Glo luminescence, SAH detection, recombinant enzyme; measured here: COMT max response; stronger effect = lower value
Sequence of Catechol O-methyltransferase (Homo sapiens) (P21964 whole entry, looked up): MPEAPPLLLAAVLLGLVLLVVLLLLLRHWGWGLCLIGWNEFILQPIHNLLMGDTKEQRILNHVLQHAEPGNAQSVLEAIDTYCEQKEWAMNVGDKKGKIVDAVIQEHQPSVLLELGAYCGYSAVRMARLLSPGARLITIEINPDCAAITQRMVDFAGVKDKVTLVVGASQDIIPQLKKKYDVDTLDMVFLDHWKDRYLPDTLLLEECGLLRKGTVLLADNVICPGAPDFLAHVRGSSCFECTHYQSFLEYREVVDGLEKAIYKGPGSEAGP

[6] = biological target: Guanidinoacetate N-methyltransferase (Homo sapiens) (UniProt Q14353); test: as above; details: MTase-Glo luminescence, SAH detection, recombinant enzyme; activity change, negative = inhibition: at 57.3 µM (top of the series) unless noted
[7] = biological target: Rap guanine nucleotide exchange factor 3 (Homo sapiens) (UniProt O95398); test: Confirmatory qHTS for agonist of cAMP-regulated guanine nucleotide exchange factor 3 (EPAC1) (AID 1645881); details: EPAC1 Rap1B BODIPY-GDP exchange fluorescence, 100% = cAMP control response; series mostly up to 154 µM;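 note: EPAC1 catalysed release of BODIPY-GDP from Rap1B seen as fluorescence loss; nearly all actives have a fitted effect of over 75% in size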
Sequence of Rap guanine nucleotide exchange factor 3 (Homo sapiens) (O95398 whole entry, looked up): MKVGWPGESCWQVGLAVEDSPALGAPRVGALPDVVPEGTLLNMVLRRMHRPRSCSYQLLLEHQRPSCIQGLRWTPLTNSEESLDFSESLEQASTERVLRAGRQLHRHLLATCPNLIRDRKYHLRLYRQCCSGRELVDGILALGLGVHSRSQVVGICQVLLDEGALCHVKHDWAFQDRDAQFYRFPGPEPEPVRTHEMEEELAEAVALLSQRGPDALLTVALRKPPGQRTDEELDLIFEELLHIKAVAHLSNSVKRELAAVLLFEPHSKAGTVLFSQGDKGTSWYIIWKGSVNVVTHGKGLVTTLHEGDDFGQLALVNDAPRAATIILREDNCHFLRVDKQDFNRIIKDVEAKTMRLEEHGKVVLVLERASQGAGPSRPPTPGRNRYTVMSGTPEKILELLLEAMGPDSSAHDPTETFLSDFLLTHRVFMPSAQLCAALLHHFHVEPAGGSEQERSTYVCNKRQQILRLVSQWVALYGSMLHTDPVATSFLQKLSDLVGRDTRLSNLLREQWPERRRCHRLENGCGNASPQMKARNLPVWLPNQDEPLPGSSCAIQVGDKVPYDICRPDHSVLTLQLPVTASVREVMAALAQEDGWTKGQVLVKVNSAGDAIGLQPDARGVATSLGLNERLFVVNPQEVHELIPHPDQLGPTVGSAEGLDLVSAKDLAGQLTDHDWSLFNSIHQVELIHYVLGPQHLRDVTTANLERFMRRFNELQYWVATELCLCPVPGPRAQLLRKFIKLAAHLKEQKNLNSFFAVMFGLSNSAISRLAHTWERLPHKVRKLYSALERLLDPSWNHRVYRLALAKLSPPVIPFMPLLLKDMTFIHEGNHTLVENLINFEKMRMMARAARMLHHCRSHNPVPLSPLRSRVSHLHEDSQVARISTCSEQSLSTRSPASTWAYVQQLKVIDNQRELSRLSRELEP

[8] = biological target: Rap guanine nucleotide exchange factor 4 (Homo sapiens) (UniProt Q8WZA2); test: Confirmatory qHTS for agonist of cAMP-regulated guanine nucleotide exchange factor 4 (EPAC2) (AID 1645884); details: EPAC2 GEF activity, Rap1B-BODIPY-GDP fluorescence, percent relative to cAMP agonist control; series mostly up to 154 µM;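 note: nucleotide exchange releases bodipy-GDP from Rap1 and this lowers its fluorescence; % is set by controls: 0 for no effect and ±100 for the full control effect; nearly all actives have a fitted effect of over 65% in size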
Sequence of Rap guanine nucleotide exchange factor 4 (Homo sapiens) (Q8WZA2 whole entry, looked up): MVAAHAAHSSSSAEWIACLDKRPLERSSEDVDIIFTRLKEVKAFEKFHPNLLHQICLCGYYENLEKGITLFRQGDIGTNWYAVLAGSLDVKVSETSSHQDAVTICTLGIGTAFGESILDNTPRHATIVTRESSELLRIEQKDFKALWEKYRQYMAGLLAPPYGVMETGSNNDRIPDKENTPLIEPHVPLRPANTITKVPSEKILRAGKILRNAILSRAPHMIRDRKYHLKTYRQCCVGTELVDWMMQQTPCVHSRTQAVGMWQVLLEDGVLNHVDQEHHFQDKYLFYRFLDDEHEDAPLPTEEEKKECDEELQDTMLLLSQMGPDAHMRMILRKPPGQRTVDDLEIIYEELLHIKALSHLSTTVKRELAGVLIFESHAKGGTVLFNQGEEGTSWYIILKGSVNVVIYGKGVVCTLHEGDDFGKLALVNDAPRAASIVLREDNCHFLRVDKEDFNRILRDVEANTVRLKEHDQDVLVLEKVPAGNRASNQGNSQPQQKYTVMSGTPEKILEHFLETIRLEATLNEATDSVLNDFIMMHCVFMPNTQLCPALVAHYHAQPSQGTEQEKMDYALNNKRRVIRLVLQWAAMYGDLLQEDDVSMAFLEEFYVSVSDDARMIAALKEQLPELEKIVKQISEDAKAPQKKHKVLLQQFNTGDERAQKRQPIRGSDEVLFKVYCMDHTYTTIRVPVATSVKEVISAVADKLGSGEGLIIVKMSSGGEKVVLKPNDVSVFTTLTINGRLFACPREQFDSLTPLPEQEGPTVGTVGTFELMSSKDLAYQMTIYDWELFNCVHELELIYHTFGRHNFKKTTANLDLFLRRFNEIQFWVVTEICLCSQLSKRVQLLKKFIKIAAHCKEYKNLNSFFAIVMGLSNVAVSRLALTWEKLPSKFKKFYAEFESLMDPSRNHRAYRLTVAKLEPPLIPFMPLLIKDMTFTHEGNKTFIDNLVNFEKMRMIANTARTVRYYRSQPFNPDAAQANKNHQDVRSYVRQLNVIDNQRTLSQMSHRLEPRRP

[9] = biological target: Rap guanine nucleotide exchange factor 4 (Homo sapiens) (UniProt Q8WZA2); test: Confirmatory qHTS for antagonist of cAMP-regulated guanine nucleotide exchange factor 4 (EPAC2) (AID 1645885); details: EPAC2 Rap1B-BODIPY-GDP exchange fluorescence, biochemical; note: potency is the fitted concentration of half-maximal effect; nearly all actives have a fitted effect of over 25% in size
[10] = biological target: Cytochrome P450 2C9 (Homo sapiens) (UniProt P11712); test: Cytochrome P450 family 2 subfamily C member 9 (CYP2C9) small molecule antagonists: luciferase biochemical (cell-free) qHTS assay (AID 1645842; active = well fitted curve in the direction sought with a large enough effect in the repeat runs; an effect the other way counts as inactive or inconclusive; note: nearly all actives have a fitted effect of over 55% in size; note: potency is the fitted concentration of half-maximal effect; for activity change, negative = inhibition: % is set by controls: 0 for no effect and ±100 for the full control effect); details: P450-Glo CYP2C9 enzyme assay, luciferin luminescence; series mostly up to 57.4 µM
Sequence of Cytochrome P450 2C9 (Homo sapiens) (P11712 whole entry, looked up): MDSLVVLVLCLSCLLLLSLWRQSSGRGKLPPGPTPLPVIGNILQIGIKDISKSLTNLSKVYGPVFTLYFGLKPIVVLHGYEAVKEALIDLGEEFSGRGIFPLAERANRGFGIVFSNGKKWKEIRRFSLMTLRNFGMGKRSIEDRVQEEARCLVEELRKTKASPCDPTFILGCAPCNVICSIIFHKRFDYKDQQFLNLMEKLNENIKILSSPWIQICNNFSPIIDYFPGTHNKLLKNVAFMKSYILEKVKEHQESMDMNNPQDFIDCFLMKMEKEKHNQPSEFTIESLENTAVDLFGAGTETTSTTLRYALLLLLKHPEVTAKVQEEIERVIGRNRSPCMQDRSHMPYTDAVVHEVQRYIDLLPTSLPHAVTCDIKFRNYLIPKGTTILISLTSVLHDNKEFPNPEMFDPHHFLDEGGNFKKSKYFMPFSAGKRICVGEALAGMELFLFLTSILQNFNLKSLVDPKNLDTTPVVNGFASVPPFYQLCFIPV
In short: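 Luminescence, after 20 min with luciferin detection reagent, reflected CYP2C9 turnover during a 1 h NADPH-driven reaction at 37C. Enzyme-substrate mix contained 0.4% bovine serum albumin and was preincubated with compound 10 min at room temperature.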

[11] = A High-Content qHTS Against Drug Library for the Identification of Small Molecules that Inhibit DYT1 Early Onset Primary Dystonia-Associated Cell Pathology (AID 1645839; calls by dose curve; note: potency is the fitted concentration of half-maximal effect); details: HEK293 Flp-In EGFP-delE TorsinA, punctate imaging, 48 h; series mostly up to 46.1 µM
In short: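 Flp-In T-REx 293 cells with tetracycline-inducible EGFP-delE hTOR1A (WT EGFP-hTOR1A as reference), 800 cells/well; compound added with tetracycline, 48 h at 37 C. Fixed, permeabilized cells imaged; %pathology (punctate TorsinA) primary, cell count counterscreen.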

Q: For `c1nc2nc(Nc3ccc(N4CCOCC4)cc3)nc(NC3CCCCC3)c2[nH]1`, which Potency [1] is on record?
A: The Potency was “inactive”.

Q: And the Potency [2]?
A: Its Potency is 632 nM (active) and 662 nM (active).

Q: With `CC(=O)Nc1sc2c(c1-c1nc3ccccc3s1)CNC2` as the compound, how does the Potency [1] read?
A: The Potency was “inactive”.

Q: What about the Potency [2] of the same compound?
A: The Potency was 2.9 µM (active).

Q: And the Potency [3]?
A: The Potency was 2.9 µM (active).

Q: Which Potency [1] does the source give for `CC(C)(C)OC(=O)Nc1ccc(-c2cc(C(=O)NCCCCCCC(=O)NO)no2)cc1` here?
A: The Potency was “inactive”.

Q: And the Potency [2]?
A: The Potency was 1.48 µM (active).

Q: What does the source list for `C=CC(=O)Nc1cc2c(Nc3ccc(F)c(Cl)c3)ncnc2cc1C#CC(C)(C)N1CCN(C)CC1`?
A: Potency [1]: inactive; Potency [2]: 2.63 µM (active); Potency [3]: 2.63 µM (active)

Q: What does the source list for `Nc1nc(-c2nn(Cc3ccccc3F)c3ncccc23)nc(N)c1N1CCOCC1`?
A: Potency [1]: inactive; Potency [2]: inactive; Potency [3]: inactive

Q: What does the source list for `O=C(CCCCCCNC(=O)c1cnc(N(c2ccccc2)c2ccccc2)nc1)NO`?
A: Potency [1]: inactive; Potency [2]: 728 nM (active) and 2.95 µM (active)

Q: With `CCN(CC)CCNC(=O)c1ccc2nc(-c3ccccc3)c(-c3ccc(CN4CCC(n5c(=O)[nH]c6ccccc65)CC4)cc3)nc2c1` as the compound, how does the Potency [1] read?
A: Its Potency is “inactive”.

Q: And the Potency [2]?
A: The Potency was 2.58 µM (active) and 3.32 µM (active).

Q: And the Potency [3]?
A: Its Potency is 2.58 µM (active) and 4.17 µM (active).

Q: Which Potency [1] does the source give for `CC[C@H](CO)Nc1nc(NCc2ccccc2)c2ncn(C(C)C)c2n1` here?
A: Its Potency is “inactive”.

Q: What about the Potency [2] of the same compound?
A: Its Potency is 14.8 µM (active).

Q: What does the source list for `COc1cc2c(cc1-c1c(C)noc1C)ncc1[nH]c(=O)n([C@H](C)c3ccccn3)c12`?
A: Potency [1]: inactive; Potency [2]: 0.468 µM (active); Potency [3]: 0.468 µM (active)

Q: What does the source list for `O=C(O)[C@H](Cc1c[nH]c2ccccc12)N1C(=O)c2ccccc2C1=O`?
A: Potency [1]: inactive; Potency [2]: inactive

Q: Which results are given for `O=C(Cc1ccc(-c2ccc(OCCN3CCOCC3)cc2)cn1)NCc1ccccc1`?
A: Potency [4]: inactive; Potency [2]: 459 nM (active) and 105 nM (active)

Q: Which results are given for `CC[C@@H]1C(=O)N(C)c2cnc(Nc3ccc(C(=O)NC4CCN(C)CC4)cc3OC)nc2N1C1CCCC1`?
A: Potency [1]: inactive; Potency [2]: 0.0372 µM (active); Potency [3]: 0.0372 µM (active); activity [5]: -18.1%; Potency [6]: 21700 nM (active)

Q: Which Potency [1] does the source give for `CC(C)(C)NC(=O)[C@H]1CN(Cc2cccnc2)CCN1C[C@@H](O)C[C@@H](Cc1ccccc1)C(=O)N[C@H]1c2ccccc2C[C@H]1O` here?
A: Its Potency is “inactive”.

Q: And the outcome [7]?
A: Its outcome is “inactive”.

Q: What about the outcome [8] of the same compound?
A: Its outcome is “inactive”.

Q: What about the Potency [9] of the same compound?
A: Its Potency is 44100 nM (active).

Q: Which Potency [4] does the source give for `Nc1ncnc2c1c(-c1cnc3[nH]ccc3c1)nn2C1CCCC1` here?
A: The Potency was “inactive”.

Q: And the Potency [10]?
A: The Potency was 0.425 µM (active).

Q: What about the Potency [2] of the same compound?
A: Its Potency is 365 nM (active) and 417 nM (active).

Q: What about the Potency [3] of the same compound?
A: Its Potency is 365 nM (active) and 417 nM (active).

Q: What about the activity [5] of the same compound?
A: The activity was -9.35%.

Q: And the activity change, negative = inhibition [6]?
A: The activity change, negative = inhibition was 0.397%.

Q: Which Potency [1] does the source give for `Cc1nc(Nc2n[nH]c3c2CN(C(=O)N[C@H](CN(C)C)c2ccccc2)C3(C)C)c2sccc2n1` here?
A: Its Potency is “inactive”.

Q: And the Potency [2]?
A: Its Potency is 10.3 nM (active) and 11.8 nM (active).

Q: What about the Potency [3] of the same compound?
A: Its Potency is 16.3 nM (active) and 11.8 nM (active).

Q: What about the activity [5] of the same compound?
A: The activity was -6.29%.

Q: What about the Potency [6] of the same compound?
A: Its Potency is 6.1 nM (active).

Q: What does the source list for `COc1ccc(F)c(F)c1C(=O)c1cnc(NC2CCN(S(C)(=O)=O)CC2)nc1N`?
A: Potency [4]: inactive; Potency [10]: 10.7 µM (active) and 19 µM (active); Potency [2]: 325 nM (active) and 662 nM (active)

Q: For `Clc1cccc(-n2nnnc2NCc2ccccc2Oc2ccccn2)c1Cl`, which Potency [4] is on record?
A: Its Potency is 5350 nM (active).

Q: And the Potency [10]?
A: The Potency was 6.01 µM (active).

Q: For `COc1ccc(-n2nc(C(N)=O)c3c2C(=O)N(c2ccc(N4CCCCC4=O)cc2)CC3)cc1`, which Potency [4] is on record?
A: The Potency was “inactive”.

Q: What about the Potency [10] of the same compound?
A: The Potency was “inactive”.

Q: What about the Potency [2] of the same compound?
A: The Potency was “inactive”.

Q: With `COC(=O)C1=C(C)NC(C)=C(C(=O)OCCN2CCN(C(c3ccccc3)c3ccccc3)CC2)C1c1cccc([N+](=O)[O-])c1` (centres undefined) as the compound, how does the Potency [11] read?
A: Its Potency is 8910 nM (active).

Q: And the Potency [10]?
A: The Potency was 1.55 µM (active).

Q: What about the Potency [3] of the same compound?
A: Its Potency is 9.34 µM (active).

Q: Which results are given for `Nc1cccc(-c2cc3c(Oc4cccc(O)c4)ncnc3[nH]2)c1`?
A: Potency [1]: inactive; Potency [2]: 1.15 µM (active) and 1.05 µM (active); Potency [3]: 1.15 µM (active) and 833 nM (active); activity [5]: -47.2%; Potency [6]: 30400 nM (active)

Q: For `C[C@@H]1CN(CC(=O)Nc2ccc3c(c2)Cc2cccc(-c4cc(=O)cc(N5CCOCC5)o4)c2S3)C[C@H](C)O1`, which Potency [1] is on record?
A: The Potency was “inactive”.

Q: What about the Potency [2] of the same compound?
A: The Potency was 5.9 µM (active).

Q: And the Potency [3]?
A: Its Potency is 4.68 µM (active).

Q: With `O=C(Nc1cn[nH]c1-c1nc2ccc(CN3CCOCC3)cc2[nH]1)NC1CC1` as the compound, how does the Potency [4] read?
A: Its Potency is “inactive”.

Q: And the Potency [10]?
A: The Potency was “inactive”.

Q: And the Potency [2]?
A: The Potency was 325 nM (active) and 366 nM (active) and 166 nM (active).

Q: And the Potency [3]?
A: Its Potency is 64.9 nM (active) and 58 nM (active) and 59 nM (active).

Q: For `CC[C@@H]1C(=O)N(C)c2cnc(Nc3ccc(C(=O)NC4CCC(N5CCN(CC6CC6)CC5)CC4)cc3OC)nc2N1C(C)C` (some centres undefined), which Potency [4] is on record?
A: The Potency was “inactive”.

Q: And the Potency [10]?
A: The Potency was 7.56 µM (active) and 12 µM (active).

Q: And the Potency [2]?
A: The Potency was 36.5 nM (active) and 16.3 nM (active) and 41.7 nM (active).

Q: What about the Potency [3] of the same compound?
A: Its Potency is 36.5 nM (active) and 41.1 nM (active) and 37.2 nM (active).
